# High-throughput results (PubChem)
# NOD2-RIPK2 inh = blocks binding of human NOD2 to RIPK2 | CHO BLA complementation NOD2-RIPK2, CCF4 ratio | inhibition, % at 4.98 µM | 0.38% of 360,000 active | O43353; in the data active = inhibition above about 21%;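 also: 0% = vehicle only and 100% = reference blocker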
# TLR9-MyD88 block = blocks human TLR9 binding to MyD88. CHO BLA complementation TLR9-MyD88, CCF4 FRET ratio. inhibition, % at 4.98 µM. Q9NR96+Q99836. 0.21% of 340,000 active;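 active = inhibition above the mean over all tested compounds plus 3 SD, cut at about 21% in these data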;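 also: 0% = DMSO only wells and 100% = clavulanate BLA inhibitor control wells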
# TLR4-MyD88 BLA = blocks binding of human TLR4 to MyD88. O00206+Q99836. HeLa CL3-4 TLR4/MyD88 BLA complementation, FRET ratio. inhibition, % at 8.4 µM. 0.18% of 200,000 active; in the data active = inhibition above about 25%;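 also: 0% = vehicle and 100% = reference inhibitor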
# Beta2AR agonist = human beta-2 adrenergic receptor agonism by FAP | response, % (no concentration beside the values) | AID 504454 | Am2.2-beta2AR cells, FAP receptor internalization, flow cytometry | P07550 | 0.43% of 340,000 active;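 active = response above a set limit, near 3 SD of response in nonfluorescent compounds, cut at about 42% in these data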
# Granule exo inh = lytic granule exocytosis inhibition | TALL-104 LAMP-1 surface exposure, flow cytometry; cells stimulated with thapsigargin and PMA | inhibition, % at 10 µM | 0.66% of 360,000 active;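 active = inhibition above about 55%, limit read from the data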
# ABHD5-PLIN5 inh = blocks binding of human ABHD5 to perilipin-5 | Split G. princeps luciferase complementation, luminescence, 4 h | inhibition, % at 4 µM | 0.78% of 360,000 active | AID 602281;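 active = inhibition above the mean inhibition across every tested compound plus 3 SD, cut at about 22% in these data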;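 also: 0% = DMSO only wells and the 100% control is not disclosed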
# TLR4 MyD88 cnf = TLR4-MyD88 interaction inhibition confirmed; shares compounds with TLR4-MyD88 BLA; HeLa CL3-4 BLA complementation, CCF4 FRET ratio; inhibition, % at 8.4 µM; 50% of 350 active;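 active = mean inhibition across three repeat runs above about 25% carried over from the earlier screen, limit read from the data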;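 also: plate controls were DMSO only for no effect and clavulanic acid blocking BLA at full dose for full effect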
# BLA inhibitor ct = inhibits beta-lactamase activity, counter-screen to TLR4-MyD88 binding inhibitors | HeLa BLA reporter, CCF4 FRET ratio | 63% of 350 active | shares compounds with TLR4-MyD88 BLA | inhibition, % at 8.4 µM;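 active = mean inhibition over three repeats above about 26% taken from the earlier screen, limit read from the data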;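 also: HeLa cells stably expressing beta-lactamase reporter as counterscreen for TLR4-MyD88 inhibitors; 0% = DMSO and 100% = clavulanic acid full inhibition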
# TLR9-MyD88 conf = confirmation of human TLR9-MyD88 binding inhibitors; shares compounds with TLR9-MyD88 block; CHO TLR9/MyD88 BLA complementation, CCF4 FRET ratio; inhibition, % at 4.98 µM; 51% of 680 active;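 active = mean inhibition across three repeats above about 21% taken from the earlier screen, limit read from the data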;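 also: blue over green emission ratio reports constitutive TLR9 MyD88 association via BLA complementation; 0% = DMSO vehicle wells and 100% = clavulanate BLA inhibitor wells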
# BLA counter = beta-lactamase reporter inhibition, counter-screen artifact | shares compounds with TLR9-MyD88 block | CHO-BLA cells, CCF4 FRET ratio, BLA reporter | inhibition, % at 4.98 µM | 7% of 680 active | AID 540251;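 active = mean inhibition above a 50% cutoff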;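 also: counterscreen of TLR9-MyD88 hits on CMV-driven BLA in CHO-K1 cells; 0% = DMSO alone and 100% = clavulanate blocking BLA; higher means less blue over green ratio so more BLA blockade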
# TLR9 CHO tox = CHO cell toxicity counter-screen for TLR9-MyD88 inhibitors; shares compounds with TLR9-MyD88 block; 39% of 680 active; inhibition, % at 4.98 µM; TLR9-MyD88 CHO cells cytotoxicity, luminescence; in the data active = inhibition above about 11%
# ABHD5-PLIN5 conf = ABHD5-PLIN5 interaction inhibition, confirmed; shares compounds with ABHD5-PLIN5 inh; biochemical ABHD5-PLIN5 interaction, luminescence; inhibition, % at 4 µM; 67% of 2,200 active; in the data active = inhibition above about 23%;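 also: 0% = DMSO vehicle wells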
# HNF4 counter = counter-screen for ABHD5-PLIN5 inhibitors: HNF4 split-luciferase; HNF4 dimerization, luminescence, biochemical; inhibition, % at 4 µM; 77% of 2,200 active; shares compounds with ABHD5-PLIN5 inh; AID 651674;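 active = mean inhibition across replicate wells exceeding the computed hit threshold, cut at about 13% in these data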;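 also: light from luciferase halves that rejoin when HNF4 fusion proteins dimerize; 0% = DMSO only wells and the 100% control is not given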
# Active calls of the source: *; · = no result given. Rows were chosen to be rich in hits. Some 2% of all compounds tested hit in one or more screens of this group.
SMILES,NOD2-RIPK2 inh,TLR9-MyD88 block,TLR4-MyD88 BLA,Beta2AR agonist,Granule exo inh,ABHD5-PLIN5 inh,TLR4 MyD88 cnf,BLA inhibitor ct,TLR9-MyD88 conf,BLA counter,TLR9 CHO tox,others
N#Cc1sc2nc(-c3ccccc3)cc(-c3ccco3)c2c1N,13.0,21.6*,39.8*,-77.6,2.6,-18.9,26.0*,53.2*,28.3*,25.4,-1.0,
Oc1c(CNc2ccccc2)cc(COCc2ccccc2)c2cccnc12,-4.4,5.8,·,4.3,-1.1,9.8,·,·,·,·,·,
C=CCOc1ccc(C2NC(=O)c3ccccc3O2)cc1 (configuration not stated),5.0,-6.0,·,-3.0,-9.7,-6.6,·,·,·,·,·,
CC1(C(=O)Nc2ccc3c(c2)OCO3)Cc2c(-c3cccc(C(N)=O)c3)ccnc2O1 (configuration not stated),-1.3,·,·,·,10.6,10.1,·,·,·,·,·,
O=C(C1=NN(c2ccccc2)C2C(=O)N(c3cccc(Cl)c3)C(=O)C12)c1ccccc1 (configuration not stated),34.6*,28.4*,45.5*,5.7,0.8,-4.2,27.3*,45.3*,25.3*,27.6,2.9,
COc1ccc(N(CC(=O)N/N=C/c2ccc(-c3ccc([N+](=O)[O-])cc3)o2)S(=O)(=O)c2ccc(C)cc2)cc1Cl,16.5,63.8*,70.6*,23.4,2.0,6.5,65.3*,94.8*,58.9*,61.4*,5.1,
COC(=O)C1=C(C)N(Cc2ccccc2)C(=NCc2ccc(OC)cc2)N[C@H]1c1cccc(F)c1,-2.7,-10.4,·,35.2,-1.0,8.1,·,·,·,·,·,
Cc1c(Cl)cccc1N=C1NC(=O)CS1,-3.9,1.3,·,·,-5.5,4.1,·,·,·,·,·,
CS(=O)(=O)c1nc(-c2ccccc2)cc(C(F)(F)F)n1,59.7*,36.1*,30.8*,39.7,74.4*,63.3*,19.6,-17.4,34.8*,16.3,96.5*,ABHD5-PLIN5 conf=87.7*;HNF4 counter=104.2*
Cn1c(=O)c([N+](=O)[O-])c(-n2ccnc2)c2ccccc21,5.4,3.5,25.3*,40.0,-0.7,23.1*,-5.5,-13.1,·,·,·,ABHD5-PLIN5 conf=2.0;HNF4 counter=10.7
Cn1cccc1/C=C1\CCC/C(=C\c2cccn2C)C1=O,-5.0,22.8*,34.9*,7.6,4.7,47.8*,19.8,44.8*,25.8*,23.2,-2.6,ABHD5-PLIN5 conf=18.6;HNF4 counter=39.9*
Cc1cc2nc(-c3ccccc3)c(CC(C)(C)C)n2c(C)c1Br,-2.5,·,·,·,1.8,-22.1,·,·,·,·,·,
CCCCNC(=O)c1nc(-c2ccncc2)oc1-c1ccccc1,-3.9,·,·,·,-6.9,-2.6,·,·,·,·,·,
